Experiment [1] can be described thus: TAMU_PeakParms_SingleDonor1434_Chronotropy: Texas A&M University (TAMU) 1.5-hr Human Induced Pluripotent Stem Cell (iPSC)-derived Cardiomyocytes Calcium (Ca+2) Flux Assay for Cardiotoxicity: Chronotropy (changes in peak frequency) (AID 2284217). The conditions noted are these: actives raise or lower the signal. The protocol: TAMU_PeakParms is a cell-based, multiplexed-readout assay that uses iPSC-derived cardiomyocytes with measurements taken at 1.5 hours after chemical dosing in a microplate: 384-well plate.TAMU_PeakParms_SingleDonor1434_Chronotopy is a phenotype derived from the peak.freq.avg parameter and uses an EC05 as its POD (5% increase in beat rate, compared to controls). Peak.Freq.Avg measures the average peak frequency, in beats per second, using Fluorescence intensity as a functional reporter from Calcium (Ca+2) flux assay technology. Before modeling, data is preprocessed to remove data points where there is a cessation of beating (where peak.freq.avg equals 0) to ensure the capture of the upwards response that isn't confounded by the drop in beat rate at higher concentrations and to ensure the drop in beat rate is captured before asystole, which is captured elsewhere.Data from the assay component TAMU_PeakParms_SingleDonor1434_Chronotropy was analyzed into 1 assay endpoint. This assay endpoint, TAMU_PeakParms_SingleDonor1434_Chronotropy_Negative, was analyzed with bidirectional fitting relative to DMSO as the negative control and baseline of activity. Using a type of functional reporter, gain or loss-of-signal activity can be used to understand changes in the cardiac function. To generalize the intended target to other relatable targets, this assay endpoint is annotated to the cardiomyocyte function intended target family, where the subfamily is lowered beat rate.
Each test compound from the chemical master plates was transferred into new tissue culture-treated 384-well microplates using acoustic dispensing (Labcyte Echo 550, Beckman Coulter, Indianapolis, IN) in amounts that would result in 5x concentrations (1, 5, 50, 500 uM) in the working plate in a final volume of 50 uL. Chemicals were randomly divided into 16 separate 384-well plates for screening such that the outer-most wells were left empty (308 wells were used on each plate). Fifteen of the plates contained unique test chemicals (n = 65 chemicals, 4 concentrations, one replicate each), positive controls (n = 10 chemicals, one concentration, 3 replicates each), vehicle (0.5% DMSO, n = 12), and media-only (n = 6) wells. Plate 16 contained test chemicals (n = 54 chemicals, 4 concentrations, one replicate each), inter-plate replicates (n = 11 chemicals with replicates, 4 concentrations, one replicate each), and the same design of positive controls and vehicle- and media-only wells as other plates. These plates were stored at -80C until the day of the assay. On assay day, the 5x concentrated chemical working plate was prepared by adding 50 uL cardiomyocyte maintenance medium containing 2.5% v/v DMSO to each well of the microplates. […]

A short description of experiment [2]: BSK_BT_PBMCCytotoxicity: PBMC Cytotoxicity Assessment in the BioMAP Diversity Plus: BT Assay (AID 2284225).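 Note: PBMC viability measured by Alamar Blue dye reduction fluorescence.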 The conditions noted are these: primary human B cells with PBMC. In short, it runs like this: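 75,000 cells/well; cpd 1 h → SEB + TSST-1 (20 ng/mL final each) → 90 h → Alamar Blue 6 h → fluor. 546/580 nm. DMSO = neg. control/baseline.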
Read-out in experiment [3]: Secreted IgG (sIgG), gene 3500
In words: BSK_BT_sIgG: BioMAP Diversity Plus: BT Assay for Secreted IgG (sIgG) Biomarker Activity (AID 2284226). The conditions noted are these: primary human B cells with PBMC. The procedure, abridged:
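Secreted IgG from a human primary B cell–PBMC co-culture was measured by ELISA 24 hours after dosing, with DMSO defining baseline activity.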

A short description of experiment [4]: BSK_BT_Bcell_Proliferation: Viability Assessment in the BioMAP Diversity Plus: BT Assay for B cell Proliferation (AID 2284227). The conditions noted are these: primary human B cells with PBMC. The procedure, abridged: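 SRB-based protein staining (0.1% SRB after 10% TCA fixation, 560 nm) quantifies proliferation in human B cells co-cultured with PBMC, 72 h post-dosing, with signal gain scored relative to DMSO negative control.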

Experiment [5] is described as follows: CCTE_Mundy_HCI_Cortical_Synap_Neur_Matur_SynapseCount: CCTE's Synaptogenesis and Neurite Maturation Assay in rat cortical cells for Synapse Count, Mundy Lab (AID 2284218). In short, it runs like this: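 Synapse count per neuron is measured in rat cortical neurons exposed to chemicals between DIV 7 and DIV 12, with glial growth arrested by AraC at DIV 5. Synaptophysin and MAP2 staining is imaged automatically; activity is fitted relative to DMSO.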

Experiment [6] in a line: CCTE_Mundy_HCI_Cortical_Synap_Neur_Matur_NeuriteCount: CCTE's Synaptogenesis and Neurite Maturation Assay in rat cortical cells for Neurite Count, Mundy Lab (AID 2284222).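 For outcome: exposure from day 7 to day 12 in vitro with readout at day 12.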 In short, it runs like this: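 Chemical exposure runs DIV 7–12 in rat cortical cultures, glia suppressed by AraC at DIV 5; measurement is at DIV 12. Imaging-derived neurite counts are fitted against DMSO baseline.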

Experiment [7] in a line: CCTE_Mundy_HCI_Cortical_Synap_Neur_Matur_CellBodySpotCount: CCTE's Synaptogenesis and Neurite Maturation Assay in rat cortical cells for Cell Body Spot Count, Mundy Lab (AID 2284223). The procedure, abridged:
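Read-out: cell body-associated synaptophysin puncta per neuron, imaged after MAP2, synaptophysin and Hoechst staining. Rat cortical cells, AraC DIV 5, chemical dosing DIV 7, fixation DIV 12. Activity fitted in positive direction relative to DMSO baseline.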

Experiment [8] is described as follows: CCTE_Mundy_HCI_hNP1_Pro_ResponderAvgInten: CCTE's Proliferation Assay in human neuroprogenitor cells, Mundy Lab (AID 2284224; active = hit-call score of the fitted dose curve at least 0.9, where 1 is the maximum;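 note: human neural progenitor cells hNP1 derived from WA09 embryonic stem cells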). In short, it runs like this: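 Proliferation read as average intensity of BrdU-positive cells, imaged at 26.25 h post-dosing: chemical exposure started after 40–44 h culture, BrdU during final 4 h, paraformaldehyde fixation. Positive-direction fit relative to DMSO.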

Experiment [9] can be described thus: CCTE_Mundy_HCI_hN2_NOG_NeuriteLength: CCTE's Neurite Outgrowth Assay in human hN2 cells for Neurite Length, Mundy Lab (AID 2284220; active = hit-call score of the fitted dose curve at least 0.9, where 1 is the maximum). In short, it runs like this:
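Read-out is neurite length from high-content imaging of βIII-tubulin/Alexa Fluor-488-labelled neurons, referenced to DMSO controls.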

A short description of experiment [10]: CCTE_Mundy_HCI_hN2_NOG_NeuronCount: CCTE's Neurite Outgrowth Assay in human hN2 cells for Neuron Count, Mundy Lab (AID 2284221; active = hit-call score of the fitted dose curve at least 0.9, where 1 is the maximum). In short, it runs like this:
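Read-out is the number of betaIII-tubulin-positive neurons imaged by automated high-content analysis, with DMSO as negative control.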

Where “and” joins values, the source holds several entries; their conditions need not be identical. Identical values can stand only once. Records with an inconclusive call do not appear. Some compounds were tested as several samples or in several runs, with calls that do not always agree. Calls of active or inactive are those of the source. Rule for the calls, unless noted: active = hit-call score of the fitted dose curve at least 0.9, where 1 is the maximum; inactive = score below 0.9.

As usually defined, the AC50 is the concentration giving half of the maximal activity seen.

For `ClC1C(Cl)C(Cl)C(Cl)C(Cl)C1Cl` (centres undefined), the concentration at half-maximal activity (AC50) in experiment [1] is 11.5 µM (active); in experiment [3], 30.5 µM (active) and 21.1 µM (active); in [4], 33.6 µM (active). Besides, the result in experiment [2] and in experiment [4] was inactive.
As for `O=S(=O)(O)C(F)(F)C(F)(F)C(F)(F)C(F)(F)C(F)(F)C(F)(F)C(F)(F)C(F)(F)F`, the call in experiment [5], in [6], in experiment [7], in experiment [2], in experiment [3] and in experiment [4] was inactive. Besides, the concentration at half-maximal activity (AC50) is 24 µM (active) and 33.9 µM (active) in experiment [2]; 19.5 µM (active) in [4].
On to `CNC(=O)CSP(=S)(OC)OC`, for which the concentration at half-maximal activity (AC50) in experiment [5] and in experiment [6] was 50 µM (active) each time. For the same compound, the compound was called inactive in experiment [5], in experiment [6], in experiment [7] and in [8].
As to `CC1(c2ccc(Oc3ccccc3)cc2)OC(=O)N(Nc2ccccc2)C1=O` (centres undefined), the AC50 was 40 µM (active) in [5], 59 µM (active) in experiment [6] and 79.9 µM (active) in experiment [7]. Also, the compound was classed as inactive in experiment [8].
Regarding `CC1(C)C(C=C(Cl)Cl)C1C(=O)OC(C#N)c1ccc(F)c(Oc2ccccc2)c1` (centres undefined), the half-maximal activity concentration (AC50) is 77.9 µM (active) in experiment [5], 73.6 µM (active) in [6] and 87.1 µM (active) in experiment [7]. For the same compound, the result in [5], in [6], in experiment [7] and in [8] was inactive.
As to `O=[N+]([O-])/N=C1\NCCN1Cc1ccc(Cl)nc1`, the outcome in [5], in [6], in experiment [7] and in [8] was inactive.
For the compound `O=C(O)COc1ccc(Cl)cc1Cl`, the compound was called inactive in experiment [5], in experiment [6] and in [8].
For the compound `COP(=O)(OC)OC=C(Cl)Cl`, the AC50 in [5] is 9.71 µM (active); in experiment [10] it was 0.355 µM (active). In addition, the call in experiment [5], in experiment [9], in experiment [6], in experiment [7] and in experiment [8] was inactive.
Regarding `O=S1OCC2C(CO1)C1(Cl)C(Cl)=C(Cl)C2(Cl)C1(Cl)Cl` (centres undefined), the AC50 in [1] is 4.73 µM (active); in experiment [5] it was 19.6 µM (active); in [7], 23.4 µM (active); in experiment [8] it was 23 µM (active). In addition, the outcome in experiment [6] was inactive.
